High-throughput results as filed in PubChem BioAssay.
DUSP1 inh: human dual specificity phosphatase 1 inhibition. P28562. recombinant MKP-1, OMFP hydrolysis fluorescence. inhibition, %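 (compounds tested at a single concentration somewhere between 10 and 100 µM)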. hit rate 0.15% among 65,000. AID 374;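 active = inhibition above about 50%, limit read from the data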;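 also: 0% = DMSO max control wells and 100% = wells with enzyme stopped by NaOH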
Target sequence (P28562 whole entry, looked up): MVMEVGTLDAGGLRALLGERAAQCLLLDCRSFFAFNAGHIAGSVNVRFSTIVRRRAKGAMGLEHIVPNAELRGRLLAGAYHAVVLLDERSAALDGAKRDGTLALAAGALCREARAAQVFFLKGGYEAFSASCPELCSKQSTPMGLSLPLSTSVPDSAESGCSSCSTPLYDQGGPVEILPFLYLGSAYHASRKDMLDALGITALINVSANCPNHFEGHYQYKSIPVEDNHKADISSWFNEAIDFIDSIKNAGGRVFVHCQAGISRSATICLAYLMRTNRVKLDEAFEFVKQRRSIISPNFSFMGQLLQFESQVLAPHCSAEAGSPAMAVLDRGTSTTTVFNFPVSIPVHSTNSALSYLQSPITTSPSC
Cdc25B block: inhibitors of human Cdc25B phosphatase | P30305 | recombinant Cdc25B, OMFP fluorescence Ex485/Em525 | inhibition, %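 (compounds tested at 10 µM final in the well)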 | hit rate 0.1% among 65,000 | AID 368; in the data active = inhibition above about 50%
HePTP inh: human HePTP phosphatase inhibition. P35236. AID 521. recombinant HePTP phosphatase activity, OD absorbance. inhibition, % at 20 µM. hit rate 0.64% among 110,000; in the data active = inhibition above about 50%;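 also: plate controls were vehicle for no effect and reference inhibitor for full effect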
* marks the source's active call; other numbers are inactive results; nt = not tested or not shown. A selection: hits, their analogues and other compounds. The true share with any hit is near 0.7%.

SMILES	DUSP1 inh	Cdc25B block	HePTP inh
CC(=O)C12c3ccccc3C(c3ccccc31)C1C(=O)N(c3cccc(C(F)(F)F)c3)C(=O)C12 (configuration not stated)	nt	nt	3
CC(=O)C1=C(O)C(=O)N(CC2CCCO2)C1c1ccccc1[N+](=O)[O-] (configuration not stated)	nt	nt	-10
O=C1C(=Cc2ccc(Sc3ccccc3)o2)C(=O)c2ccccc21	nt	nt	16
COc1ccc(CCN2C(=O)CSC2c2ccc([N+](=O)[O-])cc2)cc1OC (configuration not stated)	nt	nt	104*
O=C(Nc1sc2c(c1C(=O)N1CCOCC1)CCCCC2)c1ccc([N+](=O)[O-])cc1	nt	nt	6
COc1ccccc1N1C(=O)NC(=O)/C(=C\c2cc3ccccc3n2C)C1=O	nt	nt	0
CN(C)C1=C(C#N)C(C2CCCCC2=O)c2c(c3ccccc3n2C)N1c1ccc([N+](=O)[O-])cc1 (configuration not stated)	nt	nt	104*
O=C(/C=C/c1ccco1)Nc1cc(Cl)ccc1C(=O)O	nt	nt	102*
O=C1/C(=C\c2ccc3c(c2)OCO3)SC(=S)N1CCc1ccccc1	nt	nt	-12
Cc1ccc(C(=O)O)cc1-n1c(C)ccc1C	nt	nt	104*
C=CCN1C(=O)/C(=C\c2ccc(-c3ccc(C)cc3Br)o2)C(=O)NC1=S	nt	nt	102*
Cc1[nH]c2ccccc2c1/C=C/c1nc2ccccc2c(=O)n1Cc1ccccc1	nt	nt	-6
CC(=O)Nc1cc(-c2ccc(Cl)cc2)nn1Cc1ccc(Cl)cc1	nt	nt	9
COC(=O)C(Cc1ccccc1)NC(=O)c1ccccc1 (configuration not stated)	nt	nt	0
CC(=O)N/C(=C/c1ccc(Cl)cc1)C(=O)N1CCOCC1	nt	nt	-11
Cc1ccc(C)n1-c1ccc(Cl)cc1C(=O)O	nt	nt	102*
C=CCN1C(=O)/C(=C\c2cn(Cc3ccc([N+](=O)[O-])cc3)c3ccccc23)C(=O)NC1=S	nt	nt	16
NC1=NC(=O)/C(=C/c2ccc(-c3ccc([N+](=O)[O-])cc3Br)o2)S1	nt	nt	100*
CCN(CC)C(=O)c1sc(NC(=O)c2ccc(C(C)(C)C)cc2)c(C(=O)OC)c1C	nt	nt	-2
O=C(Nc1cccc(Cl)c1)c1cccc(NC(=S)Nc2ccccc2)c1	nt	nt	8
Nc1ccc(S(=O)(=O)O)c2cccc(O)c12	nt	nt	103*
CCC(=O)Nc1c(-c2ccc(C)cc2)nc2ccccn12	nt	nt	2
CC1=C(C(=O)OCC(C)C)C(c2ccc(Br)cc2)NC(=O)N1 (configuration not stated)	nt	nt	60*
Cc1cccc(Nc2ncnc3nc[nH]c23)c1	2	0	2
CC1=C(C#N)c2nc(N)c(C#N)c(C)c2/C1=C/c1ccc(-c2ccc([N+](=O)[O-])cc2C)o1	nt	nt	5
SMILES	DUSP1 inh	Cdc25B block	HePTP inh
O=C1CS/C(=N\N=C\c2cccc(Br)c2)N1	nt	nt	9
O=C(O)c1ccc(Cl)c(-c2ccc(C=C3C(=O)c4ccccc4C3=O)o2)c1	nt	nt	104*
CCCCC(CC)CNC(=O)COc1cc(C)c(Cl)c(C)c1 (configuration not stated)	nt	nt	5
C=CCN1C(=O)/C(=C\c2ccc(-c3ccc(Br)cc3)o2)C(=O)NC1=S	nt	nt	100*
COc1ccccc1Nc1nc(-c2cc3ccccc3oc2=O)cs1	nt	nt	-2
COc1ccc(CSCC(=O)O)cc1C(=O)O	nt	nt	-10
Cc1ccc(OCC(=O)Oc2ccc(C(=O)c3ccccc3)cc2C)c(C)c1	nt	nt	104*
Cc1ccc(NC(=O)CN2C(=O)c3ccccc3C2=O)c(C(=O)O)c1	nt	nt	2
COc1ccc(CNc2ccc(Br)cc2C(=O)O)c(OC)c1	nt	nt	77*
CCN1CCc2c(sc(NC(=O)Nc3ccc(Cl)cc3)c2C(N)=O)C1	nt	nt	101*
COc1ccc(C(=O)N=Nc2c(O)n(CN3CCCC3)c3ccc(Br)cc23)cc1	nt	nt	4
O=C1C(Cl)=C(N2CCCCC2)C(=O)C(Cl)=C1/C=C/N1CCCCC1	nt	nt	102*
COC(=O)CCC(=O)Nc1ccc([N+](=O)[O-])cc1C	nt	nt	8
CCn1c(CNC(=O)c2ccc(OC)c(OC)c2)nnc1SCC(=O)c1ccc(OC)cc1	9	-12	9
O=C(CCCN1C(=O)c2ccccc2C1=O)Nc1ccccc1C(=O)N1CCCC1	nt	nt	1
O=C(NCC1CCCO1)c1ccc(Br)cc1 (configuration not stated)	nt	nt	5
Cc1ccc(-n2c(O)c(/C=C3\C=Nc4ccccc43)c(=O)[nH]c2=S)cc1	nt	nt	4
O=C1N=C(N2CCOCC2)S/C1=C/c1ccc(Cl)cc1	nt	nt	102*
C=CCN1C(=O)/C(=C/c2cccc([N+](=O)[O-])c2)C(=O)NC1=S	nt	nt	10
O=C(O)CCN1C(=O)/C(=C/c2ccc(Cl)cc2Cl)SC1=S	nt	nt	-19
CC1=C(C#N)c2nc(N)c(C#N)c(C)c2/C1=C/c1ccc(-c2ccccc2[N+](=O)[O-])o1	nt	nt	81*
CC(=O)N1c2ccccc2C(N(C(=O)COc2ccc(Cl)cc2Cl)c2ccccc2)CC1C (configuration not stated)	nt	nt	4
O=C(O)c1c(Cl)c(C(=O)O)c(C(=O)O)c(Cl)c1C(=O)O	nt	nt	-2
O=C(/C=C/c1ccco1)Nc1ccccc1-c1ccccc1	nt	nt	5
O=C(O)c1ccc([N+](=O)[O-])c2c1NC(c1ccccc1)C1CC=CC21 (configuration not stated)	nt	nt	88*
SMILES	DUSP1 inh	Cdc25B block	HePTP inh
Cc1cc(Cl)c2cc(C(=O)O)ccc2n1	nt	nt	0
CN(C)c1ccc(C2CC(c3cccs3)=NN2C(=O)CCC(=O)O)cc1 (configuration not stated)	nt	nt	-9
COc1cc([N+](=O)[O-])cc(C=C2C(=O)N(C)C(=O)N(C)C2=O)c1O	nt	nt	4
CN1C(=O)/C(=C/C=C/c2ccco2)SC1=S	nt	nt	52*
CCOc1ccc(C(=O)Nc2ccc3oc(-c4ccncc4)nc3c2)cc1Cl	nt	nt	98*
COc1cc(C(=O)O)c(-n2c(C)ccc2C)cc1OC	nt	nt	41
COc1ccc(C(=O)c2ccc(OC)cc2OC)c(OC)c1	nt	nt	5
Cc1ccc([N+](=O)[O-])cc1/C=C1/C=C(c2ccccc2)OC1=O	nt	nt	1
COc1ccc(CC(=O)Nc2ccc(O)c(-c3nc4cc(Cl)ccc4o3)c2)cc1OC	nt	nt	-6
Nc1c([N+](=O)[O-])cc(Cl)c2c1C(=O)c1ccccc1C2=O	nt	nt	5
O=C1N=c2ccc(Cl)cc2=C1c1sc(=S)n(Cc2ccccc2)c1O	nt	nt	-2
Nc1ccc(O)c2c1C(=O)c1c(N)ccc(O)c1C2=O	nt	nt	8
CCC(C(=O)Nc1cc(C)nn1-c1nc(C)cc(C)n1)c1ccccc1 (configuration not stated)	33	66*	0
O=C(Nc1ccc2c(c1)OCO2)c1ccc(Cl)cc1	nt	nt	-4
COc1ccc(/C=C2/SC(=S)N(/N=C/c3cc([N+](=O)[O-])ccc3O)C2=O)c(OC)c1	nt	nt	4
CCOC(=O)c1ccc(N2NC(=O)/C(=C/c3ccc4c(c3)OCO4)C2=O)cc1	nt	nt	100*
Cc1cccc(N=Cc2c(O)n(-c3ccccc3F)c(=O)[nH]c2=O)c1	nt	nt	-2
COc1cc(C=O)ccc1OCCN1CCOCC1	nt	nt	103*
